# “And” between values parts separate entries of the source, which are not always exact repeats. Identical values can stand only once. The panel holds about 83,000 compounds, 20% with a hit somewhere; the sample as a whole holds those more often.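 For each line, cells grew in 96-well plates with the test compound present at a single concentration for 48 hours.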 The source made the active and inactive calls. Rule for the calls: active = growth percent below 10; inactive = the rest.
# How the values were obtained:
# Assay in all cases: NCI-60 one-dose screen, 48 h (100 = growth as untreated, 0 = no growth, -100 = all killed)
# Conditions in all cases: 10 µM unless noted
# NCI/ADR-RES ovarian = system: NCI/ADR-RES ovarian
# T-47D breast = system: T-47D breast
# BT-549 breast = system: BT-549 breast
# MDA-MB-435 melanoma = system: MDA-MB-435 melanoma
# SW-620 colon = system: SW-620 colon
# MCF7 breast = system: MCF7 breast
# HCT-116 colon = system: HCT-116 colon
# HCC-2998 colon = system: HCC-2998 colon
# KM12 colon = system: KM12 colon
Structure (SMILES),growth (NCI/ADR-RES ovarian),growth (T-47D breast),growth (BT-549 breast),growth (MDA-MB-435 melanoma),growth (SW-620 colon),growth (MCF7 breast),growth (HCT-116 colon),growth (HCC-2998 colon),growth (KM12 colon)
CC(C)c1cccc(C(C)C)c1O,108% (inactive) and 106% (inactive),95% (inactive) and 93.2% (inactive),104% (inactive) and 97.8% (inactive),104% (inactive) and 100% (inactive),106% (inactive) and 112% (inactive),91.1% (inactive),101% (inactive) and 95.8% (inactive),105% (inactive) and 115% (inactive),111% (inactive) and 105% (inactive)
O=C(NC(Cl)=C(Cl)Cl)P(=O)(c1ccccc1)c1ccccc1,107% (inactive),105% (inactive),109% (inactive),92% (inactive),112% (inactive),97.3% (inactive),106% (inactive),114% (inactive),106% (inactive)
COc1ccc(N(CC(=O)NCCC[Te]c2ccccc2)C(=O)c2ccccc2)cc1,11.5% (inactive),135% (inactive),-36.2% (active),101% (inactive),82% (inactive),13.2% (inactive),9.88% (active),57.6% (inactive),26.3% (inactive)
CCC1CCC(=O)O1 (centres undefined),112% (inactive) and 124% (inactive),93.5% (inactive) and 118% (inactive),116% (inactive) and 129% (inactive),109% (inactive),111% (inactive) and 106% (inactive),90.5% (inactive) and 105% (inactive),106% (inactive) and 107% (inactive),109% (inactive),99.7% (inactive) and 108% (inactive)
COc1cc2c(cc1OC)-c1c3c(cc4c1[C@@H](C2)N(C)CC4)OCO3,43.5% (inactive),57.4% (inactive),55.8% (inactive),51.8% (inactive),35.1% (inactive),22.9% (inactive),16.1% (inactive),-3.7% (active),41.4% (inactive)
Cn1cc(C(=O)C[n+]2ccccc2)c2ccccc21,100% (inactive),86.9% (inactive),95.3% (inactive),105% (inactive),106% (inactive),101% (inactive),97.5% (inactive),106% (inactive),91.5% (inactive)
ClC1OC(Cl)(Cl)C(Cl)(Cl)OC1(Cl)Cl (centres undefined),102% (inactive),91.4% (inactive),84.4% (inactive),101% (inactive),115% (inactive),76.9% (inactive),89.4% (inactive),112% (inactive),104% (inactive)
CCCCCCCCCCCCCCCC[N+](C)(C)C,51.9% (inactive) and 82.5% (inactive),4.4% (active) and -13.9% (active),-76% (active) and -41.5% (active),-70.1% (active) and 7.38% (active),-92.5% (active) and 8.75% (active),-78% (active) and 16.9% (inactive),-72% (active) and 4.21% (active),-91% (active) and 20.9% (inactive),-83% (active) and -93.1% (active)
NC1CN2CCC1CC2 (centres undefined),101% (inactive),91% (inactive),95% (inactive),104% (inactive),99.7% (inactive),90.5% (inactive),109% (inactive),114% (inactive),115% (inactive)
Cc1cc(Br)c([N+](=O)[O-])cc1[N+](=O)[O-],94.4% (inactive),85.7% (inactive),106% (inactive),96.3% (inactive),23% (inactive),91% (inactive),20.5% (inactive),111% (inactive),91.8% (inactive)
COC(=O)CCP(CCC(=O)OC)c1ccccc1,106% (inactive),112% (inactive),90% (inactive),97.2% (inactive),105% (inactive),97.6% (inactive),97.6% (inactive),104% (inactive),111% (inactive)
Nc1ccc(P(=O)(O)O)cc1,93.1% (inactive) and 102% (inactive),101% (inactive),115% (inactive) and 98.3% (inactive),107% (inactive) and 105% (inactive),103% (inactive) and 106% (inactive),103% (inactive) and 89.1% (inactive),112% (inactive) and 103% (inactive),100% (inactive) and 96% (inactive),109% (inactive) and 99.6% (inactive)
COc1c(O)cc2c(c1OC)-c1ccc(SC)c(=O)cc1C(NC(C)=O)CC2 (centres undefined),-1.28% (active),81.9% (inactive),-9.83% (active),-47.2% (active),22.9% (inactive),13.3% (inactive),4.98% (active),-21.5% (active),-41.1% (active)
COc1ccc2c(c1)c(-c1nc(-c3cn(C)c4ncccc34)cs1)cn2CCCCN1CCOCC1,59.6% (inactive),64.5% (inactive),76.8% (inactive),-83.4% (active),-77.1% (active),15.1% (inactive),11.4% (inactive),7.68% (active),-5.62% (active)
COC(=O)[C@@H](C)C[C@H](Cc1ccccc1)NC(=O)c1cccc([C@@H](C[C@H](C(C)C)N(C)C(=O)[C@@H](NC(=O)[C@H]2CCCCN2C)C2CC2)OC(C)=O)n1,16.4% (inactive),63.1% (inactive),-17.1% (active),-25.4% (active),23% (inactive),14% (inactive),1.92% (active),13% (inactive),-1.96% (active)
COc1ccc2c(c1)c(-c1nc(-c3c[nH]c4ncccc34)cs1)cn2CCCCN1CCOCC1,63.3% (inactive),48% (inactive),84.2% (inactive),-59% (active),-63% (active),18.1% (inactive),32.5% (inactive),26.7% (inactive),16.4% (inactive)
CN(C)[C@@H]1C(=O)C(C(N)=O)=C(O)[C@@]2(O)C(=O)C3=C(O)c4c(O)ccc(Cl)c4[C@@](C)(O)[C@H]3C[C@@H]12,104% (inactive) and 109% (inactive),91.5% (inactive) and 97.7% (inactive),87.6% (inactive),99.6% (inactive) and 103% (inactive),101% (inactive) and 97.7% (inactive),94.8% (inactive) and 86.8% (inactive),81.4% (inactive) and 102% (inactive),92.2% (inactive) and 125% (inactive),94.7% (inactive) and 102% (inactive)
C[C@]12CC[C@H]3[C@@H](C[C@@H]4SC(Nc5cccc(F)c5)=N[C@@]45CC(=O)CC[C@]35C)[C@@H]1CCC2=O,55.4% (inactive),-0.755% (active),-8.61% (active),35.9% (inactive),4.62% (active),4.46% (active),-68.8% (active),75.5% (inactive),38.7% (inactive)
O=C(Cc1ccccc1)NC(O)C(Cl)(Cl)Cl (centres undefined),107% (inactive),110% (inactive),96.8% (inactive),109% (inactive),117% (inactive),93.1% (inactive),107% (inactive),110% (inactive),119% (inactive)
CC[CH2][Sn]([Cl])([Cl])[CH2]CC.Oc1ccccc1C=NCCN=Cc1ccccc1O,90.7% (inactive) and 91.1% (inactive),-86.4% (active) and -71% (active),72.7% (inactive) and 37.4% (inactive),71.8% (inactive) and 50.1% (inactive),2.07% (active) and -59.7% (active),21.9% (inactive) and 17.1% (inactive),66.2% (inactive) and 60.3% (inactive),66.5% (inactive) and 52.5% (inactive),88.4% (inactive) and 79.7% (inactive)
C=CC[PH+](c1ccccc1)c1ccccc1.C=CC[PH+](c1ccccc1)c1ccccc1.[Pt+2].[S-]c1nc2ccccc2[nH]1.[S-]c1nc2ccccc2[nH]1,88.4% (inactive),-6.06% (active),-28.1% (active),-50.5% (active),3.79% (active),3.99% (active),-29.7% (active),-33.2% (active),-63% (active)
Cc1cc(N(CCCl)CCCl)ccc1/C=N\NC(=O)c1cccnc1,81.6% (inactive) and 82.4% (inactive),57.5% (inactive) and 60.7% (inactive),86% (inactive) and 78.8% (inactive),91.3% (inactive) and 88.1% (inactive),91.4% (inactive),50.4% (inactive) and 59.7% (inactive),84% (inactive) and 79.2% (inactive),97.1% (inactive) and 102% (inactive),104% (inactive) and 95.1% (inactive)
COC12CC3C4=CCOC5CC(=O)N6c7ccccc7C1(CCN2C4)C6C53 (centres undefined),111% (inactive),103% (inactive),96.3% (inactive),114% (inactive),107% (inactive),95.2% (inactive),108% (inactive),96% (inactive),105% (inactive)
C[C@@]12CCCc3coc(c31)C(=O)c1cc3c(cc12)C(=O)C1=C(NCCS1(=O)=O)C3=O,81.5% (inactive),-45.9% (active),-51.7% (active),-83.5% (active),-43.8% (active),-54.1% (active),-16.5% (active),-30.8% (active),4.16% (active)
C=C[Se]CC(=O)/C=C/c1ccccc1,87.9% (inactive),82.3% (inactive),108% (inactive),83.7% (inactive),87.9% (inactive),87.2% (inactive),56.1% (inactive),85.4% (inactive),26.6% (inactive)
CCCCCCCCCCCCCCCC[n+]1ccccc1,41.7% (inactive) and 69.3% (inactive),3.84% (active) and -0.991% (active),-50.8% (active) and -73.3% (active),-82.2% (active) and -80.6% (active),-84.8% (active) and -29.2% (active),-21.9% (active) and -2.32% (active),-65% (active) and -95.5% (active),-80.8% (active) and -60.6% (active),-96.2% (active) and -81.6% (active)
